# This is part of a sample that, as a whole, favours compounds with a hit. Of some 83,000 tested, about 20% had one in any assay.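 48-hour exposure, single concentration, 96-well plates; percent growth endpoint where 0 means no net growth. Active: below 10.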 Unmarked numbers belong to inactive results. The source made the active and inactive calls.
# Key:
# Experiment in all cases: NCI-60 one-dose screen, 48 h (100 = growth as untreated, 0 = no growth, -100 = all killed)
# Conditions in all cases: 10 µM
# [1] = test system: RPMI-8226 leukemia
# [2] = test system: OVCAR-8 ovarian
# [3] = test system: OVCAR-5 ovarian
# [4] = test system: OVCAR-4 ovarian
# [5] = test system: SK-OV-3 ovarian
# [6] = test system: IGROV1 ovarian
# [7] = test system: OVCAR-3 ovarian
# [8] = test system: HS 578T breast
# [9] = test system: NCI/ADR-RES ovarian
# [10] = test system: T-47D breast
# [11] = test system: BT-549 breast
# [12] = test system: MDA-MB-435 melanoma
# [13] = test system: SW-620 colon
# [14] = test system: MCF7 breast
# [15] = test system: HCT-116 colon
# [16] = test system: HCC-2998 colon
# [17] = test system: KM12 colon
SMILES,growth [1],growth [2],growth [3],growth [4],growth [5],growth [6],growth [7],growth [8],growth [9],growth [10],growth [11],growth [12],growth [13],growth [14],growth [15],growth [16],growth [17]
O=C(C[P+](c1ccccc1)(c1ccccc1)c1ccccc1)C[P+](c1ccccc1)(c1ccccc1)c1ccccc1,-40.6% (active),-42.1% (active),-94.9% (active),-55.8% (active),-3.83% (active),-69.3% (active),-92.9% (active),-5.42% (active),1.56% (active),-45.2% (active),-89.2% (active),-80.6% (active),-71.9% (active),-69.8% (active),-93.3% (active),-83.9% (active),-75.5% (active)
COc1cc2cc3c(nc2cc1OC)CCN3Cc1ccc(NC(=O)c2ccc(Cl)c(C(F)(F)F)c2)cc1,91.2%,88.6%,99.5%,80.4%,91.7%,78.5%,94.3%,98.5%,99.4%,64.2%,112%,95.6%,114%,15%,93.4%,91.2%,109%
O=C(Nc1cccc(-n2cc(-c3ccncc3)c(-c3cc(O)cc(Cl)c3)n2)c1)Nc1ccc(Cl)c(C(F)(F)F)c1,13.8%,3.69% (active),59.3%,31.5%,63.1%,30.6%,1.88% (active),21.7%,41.5%,25%,47.6%,9.57% (active),-33.6% (active),13.4%,6.95% (active),34.3%,15.1%
COc1ccc(/C=C/C(=O)Nc2ccc(-c3nc4ccc(F)cc4s3)cc2)cc1,75.4%,103%,112%,83.2%,114%,104%,113%,111%,111%,91%,86.7%,97%,106%,38.9%,88.5%,99.1%,101%
O=C1OCC2=C1C(c1ccc(Cl)c(Cl)c1)c1cc3c(cc1N2CCO)OCCO3 (stereo not given),18.7%,27.7%,34.3%,55.7%,29.5%,34.6%,-53.7% (active),-13.3% (active),3.69% (active),62.2%,60.4%,-52.6% (active),19%,20.4%,19.8%,,4.49% (active)
NC(=O)c1ccc(-c2cccc3c(=O)nc(N4CCOCC4)oc23)cc1,104%,101%,96.8%,90.5%,103%,103%,99.4%,97.2%,97.3%,87.8%,98.1%,107%,104%,90.3%,104%,101%,97.6%
COc1cc(-c2cc(/C=C3\C(=O)Nc4ccccc43)[nH]n2)cc(OC)c1OC,24.3%,40.8%,77.6%,42%,87.5%,43%,57.8%,49.6%,35.2%,20.9%,34.7%,38.7%,60.2%,,47.3%,87.4%,10.3%
COc1ccc2c(c1)sc1nc(-c3ccccc3)c(-c3cccnc3)n12,79%,104%,110%,88.1%,108%,94.7%,113%,99.7%,96.4%,93.3%,85.1%,99.4%,97.5%,102%,78.5%,,106%
CC(=O)N1N=C(c2ccc(Cl)cc2)CC1c1sc(Cl)nc1Cl (stereo not given),87.5%,78%,96.9%,66.4%,83.2%,59.1%,75.6%,98.2%,80.7%,75.1%,89.9%,89.2%,102%,85.9%,75.9%,94.8%,93.5%
COc1ccc2c(c1)N(CCO)C1=C(C(=O)OC1)C2c1ccccc1 (stereo not given),22%,29.6%,66.5%,69.5%,19.5%,43.3%,-40.3% (active),-5.25% (active),-2.83% (active),37.6%,47.2%,-62.9% (active),13.9%,25.4%,25.9%,,17.4%
N#Cc1ncc(Br)c(NC2CCCCCC2)n1,93.4%,89.8%,99.9%,91.3%,99.1%,104%,119%,107%,106%,90.8%,98.4%,103%,113%,92.1%,104%,111%,113%
O=C(CC(NC(=O)OCc1ccccc1)C(=O)OCc1ccccc1)OCc1ccccc1 (stereo not given),99.2%,99%,103%,109%,95.1%,108%,110%,97.9%,98%,100%,112%,102%,91.6%,102%,97.4%,,108%
CC(=O)[C@H]1CC[C@H]2[C@@H]3CCC4=CC(=O)C=C[C@]4(C)[C@H]3CC[C@]12C,68%,92.4%,93.2%,87.2%,104%,94.8%,106%,96.2%,98.4%,86.8%,98%,98.7%,108%,97.9%,85.6%,99.2%,107%
O=C1OCC2=C1C(c1cccc(Cl)c1)c1cc3c(cc1N2CCO)OCO3 (stereo not given),22.4%,25.1%,31.2%,64.5%,19.4%,44%,-50.6% (active),-5.17% (active),-11% (active),62.6%,59.6%,-46.1% (active),21.3%,23.9%,19%,,8.24% (active)
COc1cc(C(=O)/C=C/c2cc(-c3cc(OC)c(OC)c(OC)c3)n[nH]2)cc(OC)c1OC,-46.1% (active),8.1% (active),44.9%,34.2%,47.3%,-20% (active),7.64% (active),62.4%,34.6%,-26.1% (active),-79% (active),-51.8% (active),-71.8% (active),3.65% (active),-93.6% (active),,-77.7% (active)
O=C(NC(Cc1ccc(O)cc1)C(=O)N=Nc1c(O)[nH]c2ccccc12)c1ccccc1 (stereo not given),112%,93.9%,110%,95.7%,103%,108%,103%,101%,98.7%,107%,102%,103%,96.4%,103%,99.3%,,99.2%
COc1cc2c(cc1OC)N(CCO)C1=C(C(=O)OC1)C2c1ccc(Cl)c(Cl)c1 (stereo not given),92.1%,103%,111%,104%,106%,110%,112%,103%,104%,88.3%,89.4%,101%,102%,95.8%,97.7%,,102%

# Reference: PubChem BioAssay (NCI)
